Coupling enz – coupling enzyme interference in Giardia aldolase counter-screen; coupling enzyme system counterscreen, AmpLite Red fluorescence; activity change, negative = inhibition, % at 58.2 µM, hits read low; hit rate 0.67% among 290,000; in the data active means activity change below about -30%
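Fluorescence at 525 nm excitation and 598 nm emission measured inhibition of the coupled detection system without aldolase. Compounds (at 57.5 uM final) were preincubated 10 min at room temperature with coupling enzyme reagent before a 20 min substrate/AmpLite Red step.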
Tau ThT inhib – tau fibrillization inhibition (ThT binding) | P10636 | recombinant tau K18 P301L, heparin-induced fibrillization, ThT fluorescence | Potency, µM (titrated, usually from 57.4 µM), inactives show at the highest dose activity, negative = inhibition, hits mostly inhibitors | hit rate 2.1% among 270,000; further: potency means the concentration at half of the fitted maximal effect; nearly all actives have a fitted effect of over 55% in size
Target sequence (P10636 561-689 P618L limits assumed): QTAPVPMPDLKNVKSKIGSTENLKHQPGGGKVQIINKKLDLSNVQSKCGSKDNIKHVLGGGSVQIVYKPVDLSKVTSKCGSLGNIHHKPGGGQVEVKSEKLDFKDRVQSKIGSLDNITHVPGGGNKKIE
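Tau K18 P301L fragment (15 uM unlabeled plus 0.24 uM Alexa 594-labeled) in 100 mM sodium acetate pH 7 with compound, fibrillization induced by 20 uM heparin for 6 hr at 37 C. Thioflavin T (30 uM) added, fluorescence read after 1 hr (ex 450, em 510 nm).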
G9a block – blocks human histone lysine methyltransferase G9a. Q96KQ7. G9a H3K9 monomethylation, AlphaScreen, 2 h. Potency, µM (series often up to 102 µM), without a hit: top-dose activity, negative = inhibition, actives largely listed as inhibitors. hit rate 8.8% among 350,000; further: potency means the concentration at half of the fitted maximal effect; nearly all actives have a fitted effect of over 75% in size
Target sequence (Q96KQ7 913-1193 limits assumed): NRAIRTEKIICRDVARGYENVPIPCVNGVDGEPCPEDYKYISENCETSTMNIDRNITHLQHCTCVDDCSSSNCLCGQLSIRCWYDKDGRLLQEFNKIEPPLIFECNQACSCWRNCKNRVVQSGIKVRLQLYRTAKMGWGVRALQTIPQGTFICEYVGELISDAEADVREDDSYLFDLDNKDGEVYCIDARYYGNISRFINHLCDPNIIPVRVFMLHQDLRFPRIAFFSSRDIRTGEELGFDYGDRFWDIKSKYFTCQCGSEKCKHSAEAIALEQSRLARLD
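Using a bead-based AlphaScreen, monomethylated H3K9 product from 2 h room-temperature reactions (G9a 20 nM, peptide 500 nM, SAM 20 uM) was detected with 0.5 ug/mL rabbit anti-H3K9me1 antibody.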
Tau fluor counter – counter-screen for tau fibril formation inhibitors; tau K18 P301L (four-repeat tau fragment) Alexa594 fluorescence, heparin fibrillization; Potency, µM (doses to about 57.7 µM), inactives show top-dose activity change, negative = decrease; hit rate 0.93% among 280,000; AID 1463; further: potency means the concentration at half of the fitted maximal effect; nearly all actives have a fitted effect of over 55% in size
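Human K18 P301L tau (15 uM unlabeled plus 0.24 uM Alexa 594-labeled, final) in 100 mM sodium acetate pH 7 was mixed with compound and 20 uM heparin and incubated 6 hr at 37 C.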
Sfp PPTase inh – blocks B. subtilis Sfp PPTase activity. Biochemical Sfp PPTase activity, qHTS. hit rate 3.5% among 310,000. Potency, µM, inactives show largest response in the series, negative = inhibition, usual class: inhibitors. Q9F4F7;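 further: the enzyme is Sfp with the accession as filed and its product quenches rhodamine fluorescence; potency means the concentration at half of the fitted maximal effect; 0% = enzyme reaction without inhibitor and -100% = no enzyme wells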
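Buffer: 50 mM Hepes-Na pH 7.6, 10 mM MgCl2, 0.01% Nonidet P-40, 0.01% BSA. Enzyme 15 nM, pre-exposed to compound 15 min; substrates then added and fluorescence change tracked over 30 min.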
Tau FP inhib – blocks human tau fibril formation measured by polarization. P10636. K18 P301L tau heparin fibrillization, Alexa594 FP, 6 h. Potency, µM (doses to about 57.7 µM), for the others: top-dose activity, negative = inhibition, most hits filed as inhibitors. AID 1468. hit rate 0.39% among 280,000; further: potency means the concentration at half of the fitted maximal effect; nearly all actives have a fitted effect of over 55% in size
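Quantitative HTS format: compounds meet 15 uM recombinant K18 P301L tau and Alexa 594-tau tracer in 100 mM sodium acetate pH 7; 20 uM heparin triggers fibrillization at 37 C over 6 hr; FP gives the signal.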
* marks the source's active call; other numbers are inactive results; u = inconclusive; x = no result given; ! = a repeat was not active; [ ] = remark or other dose. Shown are actives, neighbours in structure and some others; about 11% of the full set was active somewhere. Unless noted, the call rests on the fitted dose curve; in most records, active means well fitted curve in the direction sought with a large enough effect; inconclusive means small, poorly fitted or top-dose-only effect, or another doubt; inactive means no such curve, though single readings can be large; an effect the other way counts as inactive or inconclusive. Unless noted, on the % scale 0 is the no-effect control and ±100 the full control effect.

SMILES	Coupling enz	Tau ThT inhib	G9a block	Tau fluor counter	Sfp PPTase inh	Tau FP inhib
NC(=O)c1ccccc1NC(=O)CCCN1C(=O)CCC1=O	-1.5	-4.4%	44.7µM*	2.1%	6.3%	6.2%
Cc1ccc(C(OCC(O)CNC(C)c2ccccc2)c2ccccc2)cc1 (stereo not drawn)	-6.0	-11.5%	8.91µM*	-3.6%	-22.9%	8.0%
O=C(CSc1nnc(-c2ccncc2)n1-c1ccccc1)Nc1ccc(C(=O)O)cc1	4.8	-8.9%	50.1µM*	-7.6%	-16.0%	-3.7%
Cc1cc(C)cc(NC(=O)c2ccc(S(=O)(=O)C(F)F)cc2)c1	0.2	4.8%	50.1µM*	-16.0%	20.9%	-1.8%
CCC1=NNc2cccc3c(OC)ccc1c23	-26.4	12.6µM*	25.1µM*	u	31.6µM*	u
O=C(NCCCNCCCNC(=O)c1ccccn1)c1ccccn1	0.0	-10.3%	-41.3%[2.33 µM]	-14.6%	3.1%	-6.2%
Cn1c(-c2ccccc2)n[nH]c1=S	3.7	-9.7%	x	-5.6%	-18.4%	-6.7%
CCOC(=O)C(C)N1C(=O)S/C(=C/c2ccc3c(c2)n(C)c(=O)n3C)C1=O (stereo not drawn)	-2.6	-3.1%	-19.9%	-6.3%	-2.8%	-0.7%
O=C(NC1CCCC1)C1c2ccccc2C(=O)N1C1CCCCC1 (stereo not drawn)	2.7	-1.1%	7.0%[59 µM]	-3.0%	14.5%	-3.0%
O=C1NCCO1	x	x	-1.6%[59 µM]	x	x	x
O=C(CCN1C(=O)S/C(=C\C=C\c2ccccc2)C1=O)Nc1ccc(O)cc1	0.8	x	19.4%	x	-23.1%	x
CC(NC(=O)CN1CCN(c2ccccc2F)CC1)c1ccccc1 (stereo not drawn)	4.1	x	12.2%	x	19.8%	x
O=C1c2ccccc2C(=O)N1C1CCCCC1	0.5	x	7.7%	x	-8.6%	x
O=C(Nc1cc(S(=O)(=O)Nc2ccc(Cl)cc2)ccc1O)c1ccc(S(=O)(=O)N2CCCCCC2)cc1	5.5	u	-114.6%[59 µM]	u	3.16µM*	u
NS(=O)(=O)c1ccc(NC(=S)NCc2cccc(Cl)c2)cc1	0.8	-2.8%	44.7µM*	-21.0%	10.9%	u
COc1ccc(OC)c(CCNC(=O)Cn2nc(C)n3c(cc4sccc43)c2=O)c1	x	-9.6%	12.1%[59 µM]	-13.2%	x	1.4%
O=C(NCc1ccco1)C(=S)N1CCCC1	-1.6	-1.3%	31.6µM*	-0.7%	35.2%	2.0%
O=C(O)/C=C\C(=O)Nc1ccc(F)c(F)c1F	5.8	-9.0%	39.8µM*	-8.2%	-7.3%	2.6%
CC(C)(C)OC(=O)N1CCC(c2c(C(=O)NCc3ccccc3)cnn2-c2cccc(F)c2)CC1	x	-10.9%	-22.6%[59 µM]	-17.3%	x	4.4%
CCn1c2ccccc2c2cc(NC(=O)c3coc(=O)c(Br)c3)ccc21	0.2	-17.0%	7.08µM*	u	1.7%	5.6%
CCc1ccccc1NC(=O)CC(=O)Nc1ccccc1CC	-1.6	x	x	x	13.9%	x
CCn1c(/C=C/c2cc[n+](C)cc2)nc2ccccc21	-1.7	x	35.5µM*	x	-1.3%	x
N=C1c2ccccc2CN1c1ccc(N2CCOCC2)c(S(=O)(=O)Nc2ccc(Cl)cc2)c1	1.3	31.6µM*	x	-26.2%	10µM*	u
O=C1C2C3C=CC(CC3)C2C(=O)N1c1ccc([N+](=O)[O-])cc1 (stereo not drawn)	1.8	x	31.6µM*	x	5.4%	x
Cc1ccc2nc(/C(C#N)=C/c3ccc(-c4ccccc4C(=O)O)o3)[nH]c2c1	25.6	x	u	x	8.7%	x
CCCc1cc(C(=O)Nc2sc(C(C)=O)c(C)c2C(=O)OCC)no1	-0.5	10.4%	u	10.3%	-20.8%	-4.4%
